Bioassay records (PubChem)
JMJD2A Tudor – qHTS Assay for Inhibitors of JMJD2A-Tudor Domain | Lysine-specific demethylase 4A (Homo sapiens), O75164 | AlphaScreen JMJD2A-Tudor / H3K4me3 peptide binding | Potency, µM (highest dose often 114 µM), usual class: inhibitors | 4.4% of 390,000 active | AID 504339, 2011; further: nearly all actives have a fitted effect of over 50% in size
Sfp inh – qHTS Assay for Inhibitors of Bacillus subtilis Sfp phosphopantetheinyl transferase (PPTase); 4'-phosphopantetheinyl transferase ffp (Bacillus subtilis), Q9F4F7; Biochemical Sfp PPTase activity, qHTS; Potency, µM, actives largely listed as inhibitors; 3.5% of 310,000 active;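 further: the enzyme is Sfp with the accession as filed and its product quenches rhodamine fluorescence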
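Fluorescence-quenching assay with 15 nM Sfp, 5 uM rhodamine-CoA and 12.5 uM BHQ-2-labelled ybbR peptide in pH 7.6 Hepes/MgCl2 buffer. Enzyme was pre-incubated with compound for 15 min at room temperature. Rate was taken from the 30-min fluorescence change (525/598 nm).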
HP1b binding inh – HTS for Inhibitors of HP1-beta Chromodomain Interactions with Methylated Histone Tails | AlphaScreen HP1-beta / biotin-H3K9me3 peptide binding | Potency, µM (series often up to 114 µM), hits mostly inhibitors | 0.56% of 390,000 active | AID 540317, 2011; further: nearly all actives have a fitted effect of over 70% in size
Target sequence (P83916 whole entry, looked up): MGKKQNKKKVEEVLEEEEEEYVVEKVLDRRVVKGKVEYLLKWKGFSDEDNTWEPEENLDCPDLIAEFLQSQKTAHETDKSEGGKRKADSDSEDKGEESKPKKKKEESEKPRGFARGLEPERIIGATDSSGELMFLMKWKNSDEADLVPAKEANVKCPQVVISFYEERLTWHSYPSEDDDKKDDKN
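Compound inhibition of the preformed complex between 50 nM HP1-beta and 50 nM biotinylated H3K9me3 peptide was read by AlphaScreen. Buffer was PBS pH 7.4 with 0.01% Tween-20. Incubations ran 30 min at room temperature, with 10 ug/mL donor/acceptor beads.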
G9a block – qHTS Assay for Inhibitors of Histone Lysine Methyltransferase G9a; Histone-lysine N-methyltransferase EHMT2 (Homo sapiens), Q96KQ7; G9a H3K9 monomethylation, AlphaScreen, 2 h; Potency, µM (top dose mostly 102 µM), actives largely listed as inhibitors; 8.8% of 350,000 active; AID 504332, 2011; further: nearly all actives have a fitted effect of over 75% in size
Target sequence (Q96KQ7 913-1193 limits assumed): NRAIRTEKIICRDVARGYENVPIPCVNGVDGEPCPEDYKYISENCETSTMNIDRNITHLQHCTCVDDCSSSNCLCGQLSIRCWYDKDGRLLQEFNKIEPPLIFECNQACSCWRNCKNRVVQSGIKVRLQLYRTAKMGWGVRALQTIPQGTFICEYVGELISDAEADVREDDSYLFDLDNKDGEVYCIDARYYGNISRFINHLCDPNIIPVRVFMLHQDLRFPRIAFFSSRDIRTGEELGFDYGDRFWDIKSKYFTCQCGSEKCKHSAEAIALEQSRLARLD
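Quantitative HTS format: methyltransferase activity on a biotin-tagged H3K9 peptide is measured by AlphaScreen, using a rabbit anti-monomethyl-H3K9 antibody with streptavidin donor and anti-IgG acceptor beads. Final levels are 20 nM enzyme, 500 nM peptide, 20 uM SAM; 2 h RT.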
12-LOX inh – Primary qHTS assay for inhibitors of human arachidonate 12S-lipoxygenase (ALOX12): Round 2 | Polyunsaturated fatty acid lipoxygenase ALOX12 (Homo sapiens), P18054 | purified 12hLO, xylenol orange hydroperoxide absorbance | Potency, µM (titrated, usually from 108 µM), most hits filed as inhibitors | 1.1% of 580,000 active
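Purified human 12hLO (150 nM final) in 25 mM Hepes, 0.01% Triton X-100, pH 7.0 was preincubated 15 min at room temperature with compound. Then 40 uM arachidonic acid was added, 30 min. Hydroperoxide was read by Fe-XO absorbance ratio 573/405 nm.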
BAZ2B block – qHTS Assay for Inhibitors of BAZ2B; AlphaScreen BAZ2B-H3K14Ac peptide displacement; Potency, µM (highest dose often 114 µM), actives largely listed as inhibitors; 4.4% of 360,000 active; further: nearly all actives have a fitted effect of over 60% in size
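Inhibition is scored as reduced AlphaScreen emission. The BAZ2B/b-H3(5-23)K14Ac complex (50 nM each) in PBS pH 7.4, 0.01% Tween-20 meets compound (up to 110 uM) for 30 min at RT before bead addition.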
Each line names hits and unclear results; the compound was inactive in the other large screens. An excerpt weighted towards active compounds, which were near 8.7% of everything screened. The call rests on the fitted dose curve; in most records, active means well fitted curve in the direction sought with a large enough effect; inconclusive means small, poorly fitted or top-dose-only effect, or another doubt; inactive means no such curve, though single readings can be large; an effect the other way counts as inactive or inconclusive.

C#CCOCCOCCOCCNc1nc(N2CCN(C(=O)[C@H](CCC(=O)O)n3cc(CN)nn3)CC2)nc(N2CCN(C(=O)[C@H](CCC(=O)O)n3cc([C@@H](N)[C@H](C)CC)nn3)CC2)n1	JMJD2A Tudor 79µM (no result: Sfp inh, G9a block, BAZ2B block)
COCCC(=O)N1CC(Oc2ccc(-c3noc(-c4ccccc4)n3)cc2)C1	none (no result: JMJD2A Tudor, Sfp inh, HP1b binding inh, G9a block, BAZ2B block)
CC(C)OCCCn1c(=O)c2ccccc2n2c(-c3ccccc3)nnc12	JMJD2A Tudor 50µM, G9a block inconclusive, BAZ2B block 50µM (no result: Sfp inh)
CCN(CC)C(=O)CSc1nnc(-c2ccccn2)n1-c1ccc(C)c(C)c1	JMJD2A Tudor inconclusive, BAZ2B block 45µM
COc1cc(NC(=O)[C@H]2CCC[C@H]2NC(=O)c2cnc(C)cn2)cc(OC)c1	none (no result: JMJD2A Tudor, Sfp inh, HP1b binding inh, G9a block, BAZ2B block)
CCN(CC)C(=O)CSc1nnc(-c2cnccn2)n1-c1ccccc1	none
S=c1[nH]nc(-c2ccccc2Cl)n1CC1CCCO1 (stereo unspecified)	JMJD2A Tudor 39.8µM, Sfp inh inconclusive, G9a block 5.01µM
COC(=O)c1ccc2c(=O)[nH]c(CN3c4ccccc4CC3C)nc2c1 (stereo unspecified)	G9a block 11.2µM
O=C(O)c1ccc(NC(=S)Nc2ccccc2)cc1	Sfp inh 50µM, G9a block inconclusive, 12-LOX inh inconclusive
CCN(CC)CC[C@H]1CN(C(=O)c2ccnc(Cl)c2)CC[C@H]1CC(=O)O	none (no result: JMJD2A Tudor, Sfp inh, HP1b binding inh, G9a block, BAZ2B block)
COc1cc(CC(=O)OCc2c(F)cccc2Cl)cc(OC)c1OC	none (no result: JMJD2A Tudor, Sfp inh, HP1b binding inh, G9a block, BAZ2B block)
Cc1ccc(-n2[nH]c3c4c(ccc3c2=O)C(=O)c2ccccc2C4=O)cc1	G9a block 2.8µM
Oc1ccc(C2CCN(c3ccnc4ccccc34)CC2)cc1O	12-LOX inh 3.1µM (no result: JMJD2A Tudor, Sfp inh, HP1b binding inh, G9a block, BAZ2B block)
O=[N+]([O-])c1ccccc1-c1ccc(/C=N/n2cnnc2)o1	none
Cc1cc(SCC(NC(=O)c2ccccc2)C(=O)O)c2ccccc2n1 (stereo unspecified)	none (no result: JMJD2A Tudor, Sfp inh, HP1b binding inh, G9a block, BAZ2B block)
S=c1[nH]nc(-c2ccccn2)n1/N=C/c1ccc(-c2ccccc2Cl)o1	JMJD2A Tudor 28µM, HP1b binding inh inconclusive, G9a block 1.1µM, 12-LOX inh inconclusive, BAZ2B block 25µM
C=CC(C1=CC(=O)C(OC)=CC1=O)c1ccc(OC)cc1 (stereo unspecified)	Sfp inh 40µM (no result: JMJD2A Tudor, HP1b binding inh, G9a block, 12-LOX inh, BAZ2B block)
Cc1c(Cl)cccc1NC(=S)NCCc1ccc(C(F)(F)F)cc1	12-LOX inh 40µM
O=S(=O)(Nc1ccc2nc(-c3ccc(Br)o3)[nH]c2c1)c1ccccc1	Sfp inh 50.1µM, BAZ2B block inconclusive (no result: JMJD2A Tudor, HP1b binding inh, 12-LOX inh)
COc1ccc(C(=O)NC2CCN(c3cnn(C)c(=O)c3)CC2)c(OC)n1	none (no result: JMJD2A Tudor, Sfp inh, HP1b binding inh, G9a block, BAZ2B block)
CC1(C(=O)CSc2ncn[nH]2)CCC(=O)O1 (stereo unspecified)	Sfp inh 56µM, G9a block 11µM, BAZ2B block 89µM (no result: JMJD2A Tudor, HP1b binding inh, 12-LOX inh)
Cc1ccc(-c2cc(C(=O)N3CCN(c4ccc(O)cc4)CC3)c3ccccc3n2)cc1	JMJD2A Tudor 28µM, HP1b binding inh inconclusive, 12-LOX inh inconclusive (no result: Sfp inh, G9a block, BAZ2B block)
CNC(=O)c1ccc(CNC(=O)c2nccnc2N)cc1	none (no result: JMJD2A Tudor, Sfp inh, HP1b binding inh, G9a block, BAZ2B block)
COc1ccc(-c2c3c(=O)n(C)c(=O)n(C)c3cn2-c2ccccc2)cc1	G9a block inconclusive, 12-LOX inh inconclusive
CCOC(=O)C1=C(C)O[C@]23OC(N)=C(C#N)[C@]12C(=O)c1ccccc13	none (no result: JMJD2A Tudor, Sfp inh, HP1b binding inh, G9a block, BAZ2B block)
Cc1ccc(N2C(=O)[C@@H]3[C@H](C2=O)[C@H]2C=C(C(=O)c4ccccc4)C=CN2[C@@H]3C(=O)c2ccc(Cl)cc2)cc1	G9a block 2.2µM
COc1ccc(C(C)=O)cc1CS(=O)(=O)CC(=O)O	G9a block 45µM
CC(C)OC(=O)C(=O)NNc1ccccc1	G9a block inconclusive, 12-LOX inh inconclusive
